This is one part of a sample in which hits are shown more often than they occur.
ROC1-CUL1 inh: blocks human RBX1-Cullin-1 di-ubiquitin formation | AID 1347404 | inhibition, % at 10 µM | in vitro K48 di-Ub FRET, acceptor:donor ratio, 45 min | actives 0.6% (n = 140,000) | P62877+Q13616; in the data active = inhibition above about 25%
Target sequence (P62877 whole entry, looked up): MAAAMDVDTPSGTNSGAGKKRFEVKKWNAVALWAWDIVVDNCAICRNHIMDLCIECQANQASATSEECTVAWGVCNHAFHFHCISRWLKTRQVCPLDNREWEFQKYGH
Target sequence (Q13616 whole entry, looked up): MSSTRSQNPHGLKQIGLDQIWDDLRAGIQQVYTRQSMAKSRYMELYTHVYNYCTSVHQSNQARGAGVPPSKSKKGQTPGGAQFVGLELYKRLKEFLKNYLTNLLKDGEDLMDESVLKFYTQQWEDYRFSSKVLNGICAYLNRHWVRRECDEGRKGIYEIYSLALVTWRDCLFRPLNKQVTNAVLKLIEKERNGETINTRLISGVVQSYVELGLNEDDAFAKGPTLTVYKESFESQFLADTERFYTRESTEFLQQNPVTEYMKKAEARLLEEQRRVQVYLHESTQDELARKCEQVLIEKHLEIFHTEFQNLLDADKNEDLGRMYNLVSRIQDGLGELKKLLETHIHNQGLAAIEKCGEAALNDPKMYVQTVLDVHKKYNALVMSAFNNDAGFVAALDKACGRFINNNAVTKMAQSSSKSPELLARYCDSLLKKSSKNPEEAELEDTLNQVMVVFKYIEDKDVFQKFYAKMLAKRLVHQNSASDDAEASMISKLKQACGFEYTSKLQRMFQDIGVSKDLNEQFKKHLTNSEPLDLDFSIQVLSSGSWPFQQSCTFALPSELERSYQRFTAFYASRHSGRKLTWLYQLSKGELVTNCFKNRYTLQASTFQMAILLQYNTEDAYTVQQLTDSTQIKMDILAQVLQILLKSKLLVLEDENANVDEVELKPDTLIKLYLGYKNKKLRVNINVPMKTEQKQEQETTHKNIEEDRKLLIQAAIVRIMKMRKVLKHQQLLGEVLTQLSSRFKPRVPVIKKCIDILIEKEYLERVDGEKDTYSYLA
* marks the source's active call; other numbers are inactive results.

Screening O=C1C=CC(=O)C(C(C=NCc2ccccc2)[N+](=O)[O-])=C1 (stereo not drawn) returned ROC1-CUL1 inh 97*.
`Cc1ccc(CS(=O)(=O)Nc2cccnc2)cc1` gave ROC1-CUL1 inh 3.
For O=C1CC(O)(C(F)(F)F)Oc2c1ccc1ccccc21 (stereo not drawn) the results were ROC1-CUL1 inh -1.
Screening O=c1/c(=C\c2ccc(O)cc2)sc2n1C(c1cccs1)C1=C(N=2)c2ccccc2CC1 (stereo not drawn) returned ROC1-CUL1 inh 10.
For COc1ccc(NC(=O)c2c(NC(=O)CCC(=O)O)sc3c2CCC(C)C3)cc1 (stereo not drawn) the results were ROC1-CUL1 inh 9.
Cc1ccc(/C=C/C(=O)Nc2cccnc2)o1 was read as ROC1-CUL1 inh 45*.
N=C(CC(=O)/C=C/c1ccco1)C(F)(F)F was read as ROC1-CUL1 inh 9.
O[C@@H]1CN(C/C(Cl)=C/c2ccccc2)CC[C@H]1N1CCCCCC1 was read as ROC1-CUL1 inh 2.
For Cc1cc(C)n(-c2nc(N/N=C/c3cccc(Cl)c3)nc(Nc3ccccc3)n2)n1 the results were ROC1-CUL1 inh -9.
Screening CC(C)(C)c1csc(SCC(N)=O)n1 returned ROC1-CUL1 inh 6.
Screening Cn1cccc1/C=C/c1cc(Br)c(/C=C/c2cccn2C)cc1Br returned ROC1-CUL1 inh 95*.
For CCOCC(=O)Nc1nnc(CC)s1 the results were ROC1-CUL1 inh 5.
Screening CCOc1ccc(S(=O)(=O)Nc2cc(SCC(=O)O)c(O)c3ccccc23)cc1 returned ROC1-CUL1 inh 43*.
Screening COc1ccc(C(=O)OCC(=O)c2ccc(OC(=O)c3ccccc3)cc2)cc1 returned ROC1-CUL1 inh 6.
COC(=O)c1c(NC(=O)CSc2ncnc3sc(-c4ccccc4)cc23)sc(C)c1C was read as ROC1-CUL1 inh 7.
For CC(C)C(C)OC1CC(=O)CC2C(=O)c3c(O)ccc(O)c3C(=O)C12 (stereo not drawn) the results were ROC1-CUL1 inh 60*.
`O=C(NCCN1CCOCC1)c1ccc(N2CCC(N3CCC(c4ccccc4F)C3)CC2)cc1` (stereo not drawn) gave ROC1-CUL1 inh 16.
`COc1ccc(C2C(C(=O)c3ccc(OC(C)C)cc3)C(=O)C(=O)N2c2ccccn2)cc1` (stereo not drawn) gave ROC1-CUL1 inh -3.
For COC(=O)N1C=Cc2ccccc2C1(C#N)C(=S)SCc1ccccc1 (stereo not drawn) the results were ROC1-CUL1 inh -3.
`CN1C(=S)N(c2ccc(Cl)cc2)C(=O)/C1=C/c1cn(CC(=O)NCc2ccco2)c2ccccc12` gave ROC1-CUL1 inh 7.
C1=C(c2ccc(-c3ccccc3)cc2)N2C(=NN=C(c3ccccc3)C2c2ccccc2)S1 (stereo not drawn) was read as ROC1-CUL1 inh -18.
`CC(=O)N(C(C)=O)n1c([C@@H](C)O)nc2ccccc2c1=O` gave ROC1-CUL1 inh 3.
O=C1/C(=C/c2ccc(Cl)cc2)COc2ccc3ccccc3c21 was read as ROC1-CUL1 inh 15.
Screening CCC(=O)c1ccc(OCc2ccc(Cl)cc2Cl)cc1 returned ROC1-CUL1 inh -2.
COc1cccc(CCC2CCCN(C(=O)c3ccc(=O)n(C)n3)C2)c1 (stereo not drawn) was read as ROC1-CUL1 inh 2.
CCN1CCN(CCCNC(=O)c2ccc3c(c2)sc2nc(-c4ccc(C)cc4)cn23)CC1 was read as ROC1-CUL1 inh -54.
Cc1ccc(F)cc1NC(=O)CN1CCCCC1 was read as ROC1-CUL1 inh 15.
CCC1CCc2nc3sc(C(=O)Nc4ccc(Br)cc4C)c(N)c3cc2C1 (stereo not drawn) was read as ROC1-CUL1 inh -6.
Screening O=C1NC(=S)N(c2cccc(F)c2)C(=O)/C1=C/c1ccc(N2CCCC2)o1 returned ROC1-CUL1 inh 26*.
Screening CCN=C1CC=C(Br)C=C(C(=O)/C=C/c2ccc(C(F)(F)F)cc2)C1=O returned ROC1-CUL1 inh 6.
O=C(CSc1ccc(Cl)cc1)Nc1nnc(Cc2ccccc2)s1 was read as ROC1-CUL1 inh -4.
Screening Cn1c(=O)oc2ccc([N+](=O)[O-])cc21 returned ROC1-CUL1 inh 0.
For N#C/C(=N\Nc1c(Cl)cc(Cl)cc1Cl)C(=O)c1ccccc1 the results were ROC1-CUL1 inh -10.
`O=C(N/N=C/c1cc([N+](=O)[O-])ccc1O)c1ccc(C(=O)N/N=C/c2cc([N+](=O)[O-])ccc2O)o1` gave ROC1-CUL1 inh 98*.
CC1=C(C)C2(C)c3c(Cl)c(Cl)c(Cl)c(Cl)c3C1(C)C(=O)C2(C)C (stereo not drawn) was read as ROC1-CUL1 inh -8.
Screening Cc1ccc(CNC(=O)c2cc(-c3ccc(C)o3)nc3ccccc23)cc1 returned ROC1-CUL1 inh 8.
CCOc1ccc(/C=C2/C(=O)NN(c3cccc(F)c3)C2=O)cc1OC was read as ROC1-CUL1 inh -5.
COC(=O)c1ccc(/C=C/C(=O)c2ccc3c(c2)OCCO3)cc1 was read as ROC1-CUL1 inh -1.
COCCC(=O)N1CCC(Oc2ccc(C(=O)NCCN(C)C)cc2Cl)CC1 was read as ROC1-CUL1 inh -1.

Compound activity as filed in PubChem BioAssay.
